# Results: the supplement of paper PMC5662767
# Counter-ions that a name gives are not always drawn.
# System: Drosophila S2 cl14 SmoIP sensor cells
# Assay: normalized SmoIP GFP fluorescence (untreated unstimulated = 0%, untreated Hh-stimulated = 100%); higher = more Smo activation sensor fluorescence
# Conditions: stimulation: Hh conditioned medium (+Hh); compound concentration: 2 uM; 24 h
# 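Note: flow cytometry read-out as median GFP intensity of gated cells, compounds added 30 min before Hh-conditioned or mock medium, mock-treated cells serving as unstimulated baseline.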
row,SMILES,normalized SmoIP GFP fluorescence
1,O=C(O)CC[C@H]1CC[C@@](c2cc(F)ccc2F)(S(=O)(=O)c2ccc(Cl)cc2)CC1,114%
2,CO[C@@H](C(=O)N1Cc2[nH]nc(NC(=O)c3ccc(N4CCN(C)CC4)cc3)c2C1)c1ccccc1,122%
3,Cc1cc(C2CCCCC2)n(O)c(=O)c1 [ciclopirox-ethanolamine],101%
4,Cn1c(=O)n(-c2ccc(C(C)(C)C#N)cc2)c2c3cc(-c4cnc5ccccc5c4)ccc3ncc21,113%
5,O=C(O)CCCN1CCC(O[C@@H](c2ccc(Cl)cc2)c2ccccn2)CC1 [bepotastine-besilate],103%
6,CC1(C)CNc2cc(NC(=O)c3cccnc3NCc3ccncc3)ccc21 [Motesanib-Diphosphate],136%
7,CCCNS(=O)(=O)Nc1ncnc(OCCOc2ncc(Br)cn2)c1-c1ccc(Br)cc1 [macitentan],126%
8,CCS(=O)(=O)c1cccc(-c2cc(C(=O)NC3CCN(C)CC3)c(C)c3[nH]c4ncc(C)cc4c23)c1,103%
9,Cn1c(=O)cc(N2CCC[C@@H](N)C2)n(Cc2cc(F)ccc2C#N)c1=O [trelagliptin],104%
10,"CO[C@H]1/C=C\C=C(/C)C(=O)NC2=CC(=O)C(NCCN(C)C)=C(C[C@@H](C)C[C@H](OC)[C@H](O)[C@@H](C)/C=C(\C)[C@@H]1OC(N)=O)C2=O [17-DMAG,Hydrochloride-Salt]",219%
11,O=S(=O)(c1ccccc1)N(CC(F)(F)F)c1ccc(C(O)(C(F)(F)F)C(F)(F)F)cc1,104%
12,CC(=O)/N=c1/sc(S(N)(=O)=O)nn1C [methazolamide],111%
13,Cc1cn(-c2cc(NC(=O)c3ccc(C)c(Nc4nccc(-c5cccnc5)n4)c3)cc(C(F)(F)F)c2)cn1 [Nilotinib],104%
14,Cc1cccc(CC(=O)N2CCc3c2ccc(-c2cn(C)c4ncnc(N)c24)c3F)n1,102%
15,Nc1ccn([C@H]2CC[C@@H](CO)O2)c(=O)n1 [Zalcitabine],114%
16,N#CC1(c2ccc(NC(=O)c3cccnc3NCc3ccncc3)cc2)CCCC1 [Apatinib-YN968D1],96.7%
17,Fc1ccc(C(c2ccc(F)cc2)N2CCN(C/C=C/c3ccccc3)CC2)cc1 [flunarizine-dihydrochloride],134%
18,COc1cc(Nc2c(C#N)cnc3cc(OCCCN4CCN(C)CC4)c(OC)cc23)c(Cl)cc1Cl [Bosutinib],143%
19,COCCOc1ccc2c(c1)ncn2-c1ccc2cccc(N3CCC(N)CC3)c2n1,264%

row,SMILES,normalized SmoIP GFP fluorescence
1,CN(C)Cc1c(C(=O)NCCOc2ccc(C(=O)NO)cc2)oc2ccccc12,211%
2,C[C@]12CCC(=O)C=C1[C@@H]1C[C@@H]1[C@H]1[C@@H]3[C@@H]4C[C@@H]4[C@@]4(CCC(=O)O4)[C@@]3(C)CC[C@@H]12 [Drospirenone],110%
3,Cc1ccc(NCCCc2ccccc2)c(N)c1,224%
4,CC(C(=O)O)c1ccc2c(c1)CC(=O)c1ccccc1S2 (stereo not drawn) [zaltoprofen],111%
5,CC(C)C1CCC(C(=O)N[C@H](Cc2ccccc2)C(=O)O)CC1 (stereo partly drawn) [Nateglinide(Starlix)],110%
6,CCCOc1ccc(C(=O)OCCN(CC)CC)cc1N [proparacaine-hcl],111%
7,CCC(=O)Nc1cccc(Oc2nc(Nc3ccc(N4CCN(C)CC4)cc3OC)ncc2Cl)c1,73.7%
8,CNC(=O)c1ccc(-c2cnc3ncc(Cc4ccc5ncccc5c4)n3n2)cc1F,107%
9,O=C(NCCS(=O)(=O)c1ccc(C(F)(F)F)cn1)c1ccc(Cl)cc1,120%
10,CC(=O)O[C@H]1CC[C@@]2(C)C(=CCC3C2CC[C@]2(C)C(c4cccnc4)=CCC32)C1 (stereo partly drawn) [Abiraterone-Acetate-CB7630],106%
11,Cc1cccc(-c2[nH]c(C(C)(C)C)nc2-c2ccc3nccnc3c2)n1,102%
12,COc1cc2c(cc1OC)CN(CCc1ccc(NC(=O)c3cc(OC)c(OC)cc3NC(=O)c3cnc4ccccc4c3)cc1)CC2 [tariquidar],120%
13,Cc1ccc(F)c(NC(=O)Nc2ccc(-c3cccc4[nH]nc(N)c34)cc2)c1,115%
14,NCCCCCNCC12CC3CC(CC(C3)C1)C2 [iem-1754-dihydrobromide],102%
15,CC(C(O)c1ccc(O)cc1)N1CCC(Cc2ccccc2)CC1 (stereo not drawn) [ifenprodil-tartrate],103%
16,Cn1cnc2c(F)c(Nc3ccc(Br)cc3F)c(C(=O)NOCCO)cc21,138%
17,Nc1nc(=O)n([C@@H]2CS[C@H](CO)O2)cc1F [Emtricitabine],111%
18,CO[C@H]1C[C@@H]2CC[C@@H](C)[C@@](O)(O2)C(=O)C(=O)N2CCCC[C@H]2C(=O)O[C@H]([C@H](C)C[C@@H]2CC[C@@H](OC(=O)C(C)(CO)CO)[C@H](OC)C2)CC(=O)[C@H](C)/C=C(\C)[C@@H](O)[C@@H](OC)C(=O)[C@H](C)C[C@H](C)/C=C/C=C/C=C/1C [Temsirolimus],56.5%
19,CNC(=O)c1cc(COc2nnc(Nc3ccc(Cl)cc3)c3ccoc23)ccn1 [Telatinib-BAY-57-9352],104%
